Source: PubChem BioAssay AID2314 (National Center for Advancing Translational Sciences (NCATS), 2010)
Values joined by “and” are separate entries in the source; they are usually repeats but may differ in a detail not shown here. Equal values may be shown once. Out of some 300,000 compounds screened, about 37,000 (12%) were called active. The entries come from a sample that favours actives as a whole. A number with no mark means an inactive call. Rule as the data show it: active = max response mostly above about 13% (no sharp cut-off); inactive = mostly below about 14%.

Assay: Cycloheximide Counterscreen for Small Molecule Inhibitors of Shiga Toxin; also: read at 38.3 µM for the half of the compounds with a filed dose; 0% is about no effect
Details: cell reporter, cycloheximide protein synthesis inhibition counterscreen; active compounds read high

| SMILES | max response |
| --- | --- |
| CCOC(=O)N1CCC(NC(=O)c2ccc3nc(N4CCOCC4)sc3c2)CC1 | -1.55% |
| O=C(O)C1CCN(C(=O)OCc2ccccc2)CC1 | 40.2% (active) |
| CC(C)c1cc(C(=O)N/N=C/C(Br)=C/c2ccccc2)n[nH]1 | 14.6% (active) |
| COc1ccc2c(c1)c(C(=O)N/N=C/c1cccs1)c(C)n2C | -3.51% |
| Cc1onc(C(=O)NCc2ccc(F)cc2)c1[N+](=O)[O-] | 4.59% |
| CCOC(=O)C1(Cc2cccc(OC)c2)CCN(C(C)CC(C)(C)O)CC1 (stereo unspecified) | -3.86% |
| O=[N+]([O-])c1ccccc1S(=O)(=O)Nc1cccc2cccnc12 | 10.3% and 10.1% and -3.71% |
| CSc1ccccc1N1CCN(CCCCCC(=O)NC2CCCc3ccccc32)CC1 (stereo unspecified) | -7.34% |
| CC1Cc2ccccc2N1C(=O)CSc1nc2ccccc2o1 (stereo unspecified) | 42.4% (active) |
| O=[N+]([O-])c1ccccc1N/N=C1\CCc2ccccc21 | 22.3% (active) |
| Cc1ccc(S(=O)(=O)N2CCN=C2SCc2c(F)cccc2Cl)cc1 | 0.957% |
| COc1ccccc1NC(=O)CCC(=O)OC(C)C(=O)c1ccccc1 (stereo unspecified) | -2.18% |
| CCOc1ccc(Br)cc1CSC(=N)N | -0.921% |
| Cn1c(CC2Sc3ccccc3NC2=O)nnc1SCC(=O)c1ccc(Cl)cc1 (stereo unspecified) | 6.52% |
| COC(=O)c1cccc(NS(C)(=O)=O)c1 | -1.63% |
| COc1ccc(CC(=O)NCc2nnc(SCC(=O)Nc3ncc(C)s3)n2C)cc1 | 3.99% |
| COc1ccc(-c2csc(-c3cccs3)n2)cc1OC | 59.6% (active) |
| Cc1ccnc(N2CCN(C(=O)CSc3nc4ccccc4nc3N3CCCCC3)CC2)c1 | -5.65% |
| O=c1c2c(nc3cc(-c4cccc(Cl)c4)[nH]n13)CCCC2 | 52.1% (active) |
| Cc1cccc(NC(=O)Cc2ccc(Br)cc2)n1 | 33.4% (active) |
| O=C(/C=C\NCC(=O)c1ccccc1)c1ccccc1 | 35.9% (active) |

| SMILES | max response |
| --- | --- |
| O=C(Nc1cccc(-c2nnc(-c3ccccc3)o2)c1)C1CCCO1 (stereo unspecified) | 37.3% (active) |
| O=C(NCc1ccccc1)C(=O)NCC1OCCN1S(=O)(=O)c1ccc(Br)cc1 (stereo unspecified) | 9.31% |
| Cc1cccc(NC(=S)NC23CN4CN(CN(C4)C2)C3)c1 | 0.709% |
| Cc1cc(SCC(=O)NCCN2C(=O)CSC2=O)nc2ccccc12 | 0.645% |
| CCOCCCN(C)C1CCN(C(=O)c2oc3ccccc3c2NC(=O)COc2cccc(C)c2)CC1 | -3.98% |
| CCC(CC)c1nnc(NC(=O)C2CCN(C(=O)c3ccco3)CC2)s1 | -2.36% |
| CC1Cc2ccccc2N1C(=O)c1cc2sccc2n1Cc1ccccc1 (stereo unspecified) | 10.4% |
| COc1ccc(CCNc2cc(C)nc3c(-c4ccc(Cl)cc4)c(C)nn23)cc1OC | -1.95% |
| CCC(CC)c1nnc(NC(=O)/C=C/c2ccco2)s1 | 17.5% |
| Cc1cc(Cl)c(S(=O)(=O)NCC2CCCO2)cc1OCC(N)=O (stereo unspecified) | -0.524% |
| Cn1c(CNC(=O)c2ccco2)nnc1SCC(=O)N1CCN(c2ccccc2)CC1 | -0.554% |
| CC(NC(=O)COC(=O)C1CCN(S(=O)(=O)c2ccccc2C(F)(F)F)CC1)c1ccccc1 (stereo unspecified) | -0.765% |
| Fc1cccc(CSc2nnc3ccc(-c4ccncc4)nn23)c1 | 2.07% |
| O=C(CNC(=O)C(c1ccccc1)c1ccccc1)N/N=C\c1ccc2c(c1)OCO2 | 35.9% (active) |
| CCOC(=O)c1cccc(NC(=O)CN2C(=O)C3CC=CCC3C2=O)c1 (stereo unspecified) | -0.226% |
| COc1ccccc1-c1nc(C#N)c(N2CCC(C(N)=O)CC2)o1 | -3.17% |
| CC(=NCc1ccco1)C1=C(O)c2ccccc2C1=O | 24.6% |
| CCOCCc1nn2c(=O)cc(CSCC(=O)Nc3cccc(C)c3C)nc2s1 | -4.2% |
| Cc1ccc(NC(=S)NC(NC(=O)Cc2cccc3ccccc23)C(Cl)(Cl)Cl)cc1 (stereo unspecified) | -3% |
| CN(C)C(=O)c1ccc(NC(=O)c2ccccc2-c2ccccc2)cc1 | -3.02% |
| COC(=O)Cn1cc(C(=O)c2cccs2)c2ccccc21 | -0.264% |

| SMILES | max response |
| --- | --- |
| NC(=O)C1=C[C@@H](c2csc3ccccc23)C[C@@H](OCc2ccc(CO)cc2)O1 | -2.5% |
| CCC(=O)N1CCN(c2ccccc2NC(=O)COc2cccc(C)c2C)CC1 | -0.942% |
| CCOC(=O)Cn1c(=O)sc2cccc(Cl)c21 | -1.55% |
| Cc1cccc(C(=O)OC(C)CN2CCCC2)c1 (stereo unspecified) | 6.5% |
| CCOc1ccccc1C(=O)NC1CC2CCCC(C1)N2Cc1ccccc1 (stereo unspecified) | -3.26% |
| CC(C)=CCCC(C)CN1CCC(n2nccc2NC(=O)c2ccccc2)CC1 (stereo unspecified) | -5.01% |
| CCC/C=C(\CCC)C(NC(=O)Cc1ccccc1)c1ccc(C(=O)OC)cc1 (stereo unspecified) | -2.68% |
| CC(=O)Nc1ccc(S(=O)(=O)Nc2nc(-c3ccc(C(C)(C)C)cc3)cs2)cc1 | -0.918% |
| c1ccc2c(c1)CCc1snnc1-2 | -1.75% |
| Cc1ccc(S(=O)(=O)Nc2ccc3ncccc3c2)cc1 | -2.27% |
| O=C(COC(=O)c1ccc(NS(=O)(=O)c2cccs2)cc1O)Nc1ccc(F)cc1 | 0.935% |
| COc1cc(C(=O)OC(C)C(=O)NCC2CCCCC2)cc(NC(=O)c2ccco2)c1OC (stereo unspecified) | -2.06% |
| Cc1ccc(C2Nc3cccc4cccc(c34)N2)cc1 | 2.47% |
| O=C(O)CCC(=O)O | 7.04% |
| COC(=O)c1sc(NC(=S)NC(=O)c2ccc(C)cc2)nc1C | 9.32% |
| Cc1ccccc1-c1n[nH]c(=S)n1C | 6.29% |
| Cc1cccc(N=C2NN=C(c3c[nH]c4ccccc34)CS2)c1 | 25.2% (active) |
| CCc1ccc2c(c1)C1(NN=C(c3ccccc3)S1)C(=O)N2 (stereo unspecified) | 69.8% (active) |
| Cc1cc(=O)oc2c3c(cc(OCC(=O)NCCC(=O)N[C@@H](C)C(=O)O)c12)OC(C)(C)CC3 | -1.18% |
